Among the data in PubChem BioAssay (NCI) are growth values, retold here.

The panel holds about 83,000 compounds, 20% with a hit somewhere; the sample as a whole holds those more often.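 Treatment: one concentration, 48 hours, 96-well format. Scoring: percent growth, with anything below 10 considered active.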 Unmarked numbers belong to inactive results. Activity calls are given as the source filed them.

Test systems include NCI-H23 lung; NCI-H226 lung; NCI-H322M lung; HOP-62 NSCLC; NCI-H460 lung; HOP-92 NSCLC; NCI-H522 lung; A549/ATCC NSCLC; 786-0 renal; COLO 205 colon.
Common to all, as to assay: NCI-60 one-dose screen, 48 h (100 = growth as untreated, 0 = no growth, -100 = all killed)
Holding throughout (conditions): 10 µM unless noted

For the compound `O=C1NCc2ccc3c(-c4cccc(Cl)c4)c[nH]c3c21`, the growth was 35.5% in the experiment on NCI-H23 lung; 89.6% with NCI-H226 lung; 47.6% with NCI-H322M lung; 22.7% with HOP-62 NSCLC; 12.9% in the experiment on NCI-H460 lung; 52.7% in the experiment with HOP-92 NSCLC. Further, the growth in the experiment on NCI-H522 lung is 1.89% (active); in the experiment with A549/ATCC NSCLC it was 15.8%; in the experiment on 786-0 renal, 31.4%; with COLO 205 colon, -27% (active).

As for `N#Cc1c(-c2ccc(F)cc2)c(C#N)c2c(C#N)c(N)nn2c1N`, the growth with NCI-H23 lung was 96.9%; in the experiment on NCI-H226 lung, 82.2%; in the experiment with NCI-H322M lung it was 97.5%; in the experiment on HOP-62 NSCLC, 81%; in the experiment on NCI-H460 lung, 98.7%; in the experiment with HOP-92 NSCLC, 76.9%. Besides, the growth with NCI-H522 lung is 85.7%; with A549/ATCC NSCLC it was 92%; in the experiment on 786-0 renal, 94.2%; in the experiment with COLO 205 colon, 98.4%.

With `N#Cc1c(NC(=O)c2cccs2)[n+]([O-])c2cc(C(F)(F)F)ccc2[n+]1[O-]`, the growth in the experiment on NCI-H23 lung was 95.2%; in the experiment on NCI-H226 lung, 97.1%; in the experiment on NCI-H322M lung, 93.7%; with HOP-62 NSCLC, 112%; in the experiment with NCI-H460 lung, 109%; with HOP-92 NSCLC it was 33.2%. Also, the growth was 77.4% in the experiment with NCI-H522 lung, 96.1% in the experiment on A549/ATCC NSCLC, 114% in the experiment on 786-0 renal and 109% in the experiment on COLO 205 colon.

As for `N#Cc1ccc(N2Cc3cc(Cl)ccc3OC3=C2C(=O)N(Cc2ccccc2)C3=O)cc1`, the growth was 10.8% in the experiment on NCI-H23 lung; 100% with NCI-H226 lung; 96.3% in the experiment on NCI-H322M lung; 59% with HOP-62 NSCLC; 34.7% in the experiment on NCI-H460 lung; -63.8% (active) with HOP-92 NSCLC. In addition, the growth in the experiment on NCI-H522 lung is -57.2% (active); in the experiment with A549/ATCC NSCLC, 66.3%; in the experiment with 786-0 renal it was -82.4% (active); in the experiment with COLO 205 colon, -69.2% (active).

With `CN1CCN(CC#CCOC(=O)CNC(=O)[C@]23CCC(C)(C)C[C@H]2C2=CC[C@@H]4[C@@]5(C)CC[C@H](O)C(C)(C)[C@@H]5CC[C@@]4(C)[C@]2(C)CC3)CC1`, the growth with NCI-H23 lung is 94.2%; in the experiment on NCI-H226 lung, 93.5%; with NCI-H322M lung, 94.2%; with HOP-62 NSCLC, 90.4%; with NCI-H460 lung, 96.4%; in the experiment on HOP-92 NSCLC, 88.7%. For the same compound, the growth was 87.8% with NCI-H522 lung, 79.2% in the experiment with A549/ATCC NSCLC, 80.3% in the experiment on 786-0 renal and 85.4% with COLO 205 colon.

In the case of `CCOC(=O)c1sc(/N=C2\NC(=O)/C(=C/c3ccc(N4CCN(C)CC4)cc3)S2)nc1C`, the growth with NCI-H23 lung was 99.3%; with NCI-H226 lung it was 99.7%; with NCI-H322M lung it was 97.6%; in the experiment on HOP-62 NSCLC it was 105%; in the experiment on NCI-H460 lung, 109%; in the experiment on HOP-92 NSCLC, 108%. Further, the growth in the experiment on NCI-H522 lung is 77.4%; with A549/ATCC NSCLC, 89.6%; with 786-0 renal, 87%; with COLO 205 colon, 109%.

For the compound `Nc1ccccc1NC(=O)c1ccc(CSc2nc(N3CCOCC3)c3cccn3n2)cc1`, the growth was 22.5% in the experiment with NCI-H23 lung; 6.52% (active) with NCI-H226 lung; 22% in the experiment on NCI-H322M lung; 15.5% in the experiment on HOP-62 NSCLC; 15.3% with NCI-H460 lung; -6.72% (active) in the experiment on HOP-92 NSCLC. Further, the growth with NCI-H522 lung is -50.3% (active); in the experiment with A549/ATCC NSCLC, 11.8%; with 786-0 renal, 17.3%; in the experiment with COLO 205 colon, -29% (active).

For the compound `C=C1C(=O)O[C@H]2[C@H]1CC/C(COC(=O)c1cccnc1)=C\CC[C@@]1(C)O[C@@H]21`, the growth in the experiment with NCI-H23 lung was 79%; with NCI-H226 lung, 78.5%; in the experiment with NCI-H322M lung it was 104%; with HOP-62 NSCLC, 85.2%; with NCI-H460 lung it was 84.8%; in the experiment with HOP-92 NSCLC it was 49.2%. For the same compound, the growth with NCI-H522 lung was 28.7%; in the experiment with A549/ATCC NSCLC, 80.1%; in the experiment with 786-0 renal, 63.8%; in the experiment on COLO 205 colon it was 52.9%.

Take `COc1ccc(C2CC(c3ccc(OC)cc3O)=NN2c2ccc(S(N)(=O)=O)cc2)cc1` (stereo not given): the growth with NCI-H23 lung was 65.6%; with NCI-H226 lung it was 59.9%; in the experiment with NCI-H322M lung it was 59.4%; with HOP-62 NSCLC it was 83.2%; in the experiment on NCI-H460 lung, 14%; in the experiment on HOP-92 NSCLC, 20.7%. In addition, the growth is 34% in the experiment with NCI-H522 lung, 21.7% with A549/ATCC NSCLC, 38.5% in the experiment with 786-0 renal and 29.5% with COLO 205 colon.

Consider `O=[N+]([O-])c1cccc(CN(Cc2cccc([N+](=O)[O-])c2O)c2ccccc2)c1O`, for which the growth in the experiment with NCI-H23 lung is 58.4%; in the experiment with NCI-H226 lung, 83.2%; in the experiment on NCI-H322M lung, 60.1%; with HOP-62 NSCLC, 78.4%; with NCI-H460 lung, 80.1%; in the experiment with HOP-92 NSCLC it was 54.5%. In addition, the growth in the experiment on NCI-H522 lung is 63.9%; in the experiment on A549/ATCC NSCLC, 71%; in the experiment on 786-0 renal it was 51.1%; in the experiment on COLO 205 colon, 78%.

In the case of `Cc1cc(C)c(NC(=O)c2sc3nc4c(cc3c2N)CCCCCC4)c(C)c1`, the growth in the experiment on NCI-H23 lung is 81.1%; with NCI-H226 lung, 75.6%; in the experiment on NCI-H322M lung, 99.7%; in the experiment with HOP-62 NSCLC, 45.6%; with NCI-H460 lung it was 46.2%; with HOP-92 NSCLC, 51.3%. For the same compound, the growth is 4.69% (active) in the experiment with NCI-H522 lung, 53.2% in the experiment with A549/ATCC NSCLC, 48.7% in the experiment on 786-0 renal and 81.5% in the experiment on COLO 205 colon.

For the compound `CCOCCc1c(O)nc(SC)[nH]c1=O`, the growth in the experiment on NCI-H23 lung was 91.9%; in the experiment on NCI-H226 lung, 92%; with NCI-H322M lung, 111%; in the experiment with HOP-62 NSCLC, 93.3%; in the experiment with NCI-H460 lung it was 107%; in the experiment with HOP-92 NSCLC it was 99.1%. Besides, the growth is 94.7% in the experiment on NCI-H522 lung, 103% in the experiment on A549/ATCC NSCLC, 103% in the experiment on 786-0 renal and 105% in the experiment on COLO 205 colon.

Turning to `CC(=O)O[C@@H]1C[C@]2(C)[C@H]3[C@H](O)C[C@@H]4C5=CC(C)(C)CC[C@]5(C)CC[C@@]4(C)[C@]3(C)CC[C@H]2C(C)(C)[C@H]1O`, the growth in the experiment with NCI-H23 lung is 95.7%; in the experiment with NCI-H226 lung, 99.4%; in the experiment on NCI-H322M lung it was 118%; with HOP-62 NSCLC it was 101%; in the experiment with NCI-H460 lung it was 102%; in the experiment on HOP-92 NSCLC, 115%. Also, the growth in the experiment with NCI-H522 lung is 103%; in the experiment with A549/ATCC NSCLC, 94%; in the experiment with 786-0 renal, 99.3%; in the experiment with COLO 205 colon, 117%.
